Compound activity from PubChem BioAssay.
Shown are actives, neighbours in structure and some others; about 3.1% of the full set was active somewhere.
C2C12 statin – protects C2C12 myotubes from simvastatin toxicity. ATP luminescence, 48 h; scaled: DMSO 0, geranylgeraniol control 100. rescue of ATP level, % at 7.49 µM. actives 0.78% (n = 330,000). AID 602340;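 active = mean ATP rescue above about 67%, or every replicate alone reaching that limit, limit read from the data, passing the limit was not always enough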;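 note: myotubes were challenged with 10 µM simvastatin during compound exposure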
EWS-Fli block – inhibitors of EWS/Fli oncoprotein transcriptional activity; actives 0.67% (n = 350,000); A673 NR0B1-luciferase reporter, viability-normalised; AID 651661; inhibition, % at 12.6 µM;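 active = mean inhibition of at least 50% after viability correction, with every replicate also passing that limit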;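 note: firefly luciferase signal divided by Alamar Blue viability fluorescence both relative to DMSO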
INS-1E GSIS act – primary screen for activators of insulin secretion dependent on glucose, INS-1E cells, GLuc reporter luminescence; INS-1E GLuc reporter insulin secretion, 2-3 h; activation, % at 16.6 µM; actives 0.61% (n = 370,000);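 active = lowest replicate activation of at least 40%, so every replicate reaches that level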
miR122 inh – miR-122 inhibition in Huh7 cells | activation (reporter increase), % at 12.5 µM | AID 602342 | actives 0.3% (n = 340,000) | Huh7 miR-122 Renilla luciferase sensor, 48 h; neutral wells = 0, positive control = 100;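 active = mean replicate activation score at least 90 and every replicate individually at or above 90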;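 note: higher luciferase means less miR-122 activity so hits act as miR-122 inhibitors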
PAX8 reporter – lowers PAX8-driven luciferase in RMG-I cells. inhibition, % at 12.6 µM. actives 1.2% (n = 360,000). RMG-I TPO-luciferase reporter, SteadyGlo, 24 h. AID 652154;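 active = mean replicate inhibition at least 60% with every replicate also reaching 60%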;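 note: luciferase light reporting Pax8 driven TPO promoter activity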
HIV Env fusion – blocks HIV Env-driven cell-cell fusion; actives 1.1% (n = 360,000); AID 651610; HeLa-JRFL Env/CEM21 cell fusion, luciferase; inhibition, % at 12.3 µM;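 active = mean replicate inhibition score of at least 50 and every replicate individually at or above 50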
A number is an active result; i = inactive; ? = inconclusive; nt = not tested or not shown; [ ] = remark or other dose.

SMILES	C2C12 statin	EWS-Fli block	INS-1E GSIS act	miR122 inh	PAX8 reporter	HIV Env fusion
Cc1noc(C)c1NC(=O)N(C)C[C@H]1Oc2ccc(NC(=O)c3ccncc3)cc2C(=O)N([C@@H](C)CO)C[C@@H]1C	i	i	i	i	nt	nt
CC(=O)N1CCN(c2nnc(-c3ccc(C)cc3)c3ccccc23)CC1	i	i	41	nt	i	i
COc1ccc(S(=O)(=O)NC2CCCCC2)cc1C	i	i	43	137	nt	nt
C[C@@H]1CN([C@H](C)CO)C(=O)c2cc(NS(C)(=O)=O)ccc2O[C@@H](C)CCCCO[C@H]1CN(C)S(=O)(=O)c1ccc(Cl)cc1	i	i	i	i	i	i
CCO[C@H]1OC(C(=O)N2CCN(Cc3ccccc3)CC2)=C[C@@H](c2ccc(C(F)(F)F)cc2)[C@@H]1CCCO	i	i	i	i	90	i
CCCCN(Cc1ccccc1)S(=O)(=O)c1cc(Br)cc2c1N(C(C)=O)C(C)C2 (configuration not stated)	i	nt	nt	i	nt	63
c1ccc(-c2nnc(-c3ccccc3)nn2)cc1	nt	i	i	i	i	i
O=C(Nc1ccc2c(c1)[C@H]1C[C@H](CC(=O)N3CCc4ccccc4C3)O[C@H](CO)[C@H]1O2)C1CCOCC1	i	i	i	i	i	?
N/C(=N\OC(=O)COc1ccc(Cl)cc1Cl)c1cccnc1	i	nt	60	i	i	nt
CCN1C(=NCc2ccco2)N[C@@H](c2cccc(C(F)(F)F)c2)C(C(=O)OC)=C1C	88	i	i	i	i	i
Cn1cnc(S(=O)(=O)N[C@@H]2C=C[C@H](CC(=O)NCC3CCCCC3)O[C@H]2CO)c1	i	i	i	nt	i	i
C[C@H](CO)N1C[C@H](C)[C@@H](CN(C)S(C)(=O)=O)Oc2ncc(/C=C/c3ccccc3)cc2C1=O	i	i	i	i	nt	i
COc1cccc2c1C(=O)c1c(O)c3c(c(O)c1C2=O)C[C@@](O)(C(=O)CO)C[C@@H]3O[C@H]1C[C@H](N)[C@H](O)[C@H](C)O1	i	i	nt	i	104	i
COc1ccccc1NC(=O)CCCc1nc(-c2ccc(OC)c(OC)c2)no1	i	i	i	i	i	i
Cc1noc(C)c1NC(=O)N(C)C[C@H]1Oc2ccc(NC(=O)CCC(F)(F)F)cc2C(=O)N([C@H](C)CO)C[C@H]1C	i	nt	i	i	i	i
COc1ccc(S(=O)(=O)N(C)C[C@@H]2OCCCC[C@@H](C)Oc3ccc(NC(=O)Nc4ccccc4)cc3C(=O)N([C@H](C)CO)C[C@H]2C)cc1	nt	i	i	i	i	76[16.7 µM]
C#CC[N+](C)(C)CCCCCCCCCCCC	nt	i	nt	nt	87	i
C[C@@H]1CCCCO[C@@H](CN(C)C(=O)C2CCCCC2)[C@@H](C)CN([C@@H](C)CO)C(=O)c2cc(NC(=O)CCC(F)(F)F)ccc2O1	nt	i	i	i	nt	i
COC(=O)C1CCCN1C(C(=O)NC1CCCCC1)c1ccc(Cl)cc1 (configuration not stated)	i	i	i	i	i	66
Cc1cccc(-c2ccc3ncnc(NCc4cccs4)c3c2)c1	i	i	i	i	64.8	i
CCOc1ccc(CCn2c(-c3ccco3)nc3ccccc3c2=O)cc1OCC	i	nt	nt	i	nt	62.5
Cc1ccccc1S(=O)(=O)N[C@H]1CC[C@@H](CCn2cc(Cc3ccccc3)nn2)O[C@@H]1CO	i	i	i	nt	i	i
Cc1ccc(CS(=O)(=O)c2ncc(Cl)c(C(=O)Nc3ccc(OC(F)F)cc3)n2)cc1	i	i	i	i	i	i
O=C(C[n+]1cc(-c2ccc(Cl)cc2)n2c1CCCCC2)c1ccccc1	nt	i	i	nt	92.6	i
CC1CN(S(=O)(=O)c2cc(C(=O)NCCC3=CCCCC3)ccc2Cl)CC(C)O1 (configuration not stated)	nt	i	i	nt	i	68
SMILES	C2C12 statin	EWS-Fli block	INS-1E GSIS act	miR122 inh	PAX8 reporter	HIV Env fusion
Cc1ccc(-n2ncc3c(=O)n(CC(=O)Nc4cccc(Cl)c4)cnc32)cc1C	nt	nt	257	i	nt	nt
CCCN(C[C@H]1N[C@H](CO)[C@@H]1c1ccc(-c2cccnc2)cc1)C(C)=O	i	i	i	i	i	nt
CN1C(=O)c2cc(NC(=O)C3CCOCC3)ccc2OC[C@@H]2O[C@@H](CC(=O)NCc3ccc4c(c3)OCO4)CC[C@H]21	i	i	i	nt	i	i
CS(=O)(=O)c1ccc(-c2cc(NC=O)c3ncc(-c4ccc(F)cc4)n3c2)cc1	i	i	i	nt	68	i
COc1ccc(N2CCN(S(=O)(=O)c3ccc(-c4cc(C)no4)s3)CC2)cc1	i	i	86	i	i	i
CC1(C)CC(=O)C=C(C#CC2(O)CCCCC2)C1	i	i	i	i	109	i
COc1ccc(S(=O)(=O)Nc2ccc3c(c2)C(=O)N([C@@H](C)CO)C[C@@H](C)[C@@H](CN(C)S(=O)(=O)c2cccs2)OCCCC[C@H](C)O3)cc1	90.5	i	i	i	i	i
CCC(=O)Nc1ccc2c(c1)C(=O)N(C)[C@H]1CC[C@H](CC(=O)NCCc3ccncc3)O[C@H]1CO2	i	i	i	i	i	i
O=C(c1ccc(Cl)cc1)c1cc([N+](=O)[O-])ccc1N1CCOCC1	nt	59	i	nt	i	i
Cc1ccc(S(=O)(=O)N/N=C2/CC(c3ccccc3)Oc3ccccc32)cc1 (configuration not stated)	87.8	nt	nt	i	nt	i
CCCn1c2ccccc2c2cn[nH]c(=O)c21	i	i	47	i	i	i
COc1ccc2cc3[n+](cc2c1O)CCc1cc2c(cc1-3)OCO2	nt	i	i	nt	i	i
CCOc1cccc(C2C(C(=O)c3ccco3)=C(O)C(=O)N2c2nnc(C)s2)c1 (configuration not stated)	i	i	i	i	i	i
